Screening results deposited in PubChem by National Center for Advancing Translational Sciences (NCATS).
Only some compounds are listed: those with a hit (about 21% of all), similar ones and a draw of the others.
TDP1 cell CPT = qHTS for Inhibitors of human tyrosyl-DNA phosphodiesterase 1 (TDP1): qHTS in cells in presence of CPT. chicken DT40 Tdp1-/-;hTDP1 cells + 20 nM CPT, ATP luminescence, 48 h. Potency, µM (titrated, usually from 46.2 µM), for inactives: top-dose activity change, negative = growth inhibition, hits mostly inhibitors. 12% of 420,000 active; further: potency means the concentration at half of the fitted maximal effect; on the % scale 0 is the no-effect control and ±100 the full control effect; nearly all actives have a fitted effect of over 55% in size
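Chicken DT40 Tdp1-/- cells stably complemented with human TDP1 were seeded at 400 cells/well in medium containing 20 nM camptothecin, exposed to pin-transferred compounds, and grown at 37 °C for at least 48 hr. Viability was read as ATP luminescence.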
D3 ag = qHTS of D3 Dopamine Receptor Agonist: qHTS; D(3) dopamine receptor (Homo sapiens), P35462; D3R DiscoveRx beta-arrestin cells, luminescence, 90 min; max activation, %; 0.58% of 410,000 active; AID 652048, 2013; in the data active means max activation above about 30%; further: 0% is about no effect
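Agonist mode: compounds and dopamine controls were applied to plated cells for 90 min at 37 degrees C after an overnight attachment at 1500 cells/well. Luminescent read-out followed 30 - 60 minutes at room temperature with DiscoveRx detection reagent.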
TDP1 cell noCPT = qHTS for Inhibitors of human tyrosyl-DNA phosphodiesterase 1 (TDP1): qHTS in cells in absence of CPT; 15% of 420,000 active; DT40 Tdp1-/- hTDP1 cells, no CPT, ATP luminescence, 48 h; Potency, µM (highest dose often 46.2 µM), for inactives: top-dose activity change, negative = growth inhibition, most hits filed as inhibitors; further: potency means the concentration at half of the fitted maximal effect; on the % scale 0 is the no-effect control and ±100 the full control effect; nearly all actives have a fitted effect of over 55% in size
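Luminescent ATP content (CellTiter-Glo) served as the growth readout. Knockout chicken DT40 cells expressing human TDP1 were exposed to compounds without camptothecin for a minimum 48 hr at 37 °C.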
IL1B secr inh = qHTS for Inhibitors of Inflammasome Signaling: IL-1-beta AlphaLISA Primary Screen | activity change, % at 57.5 µM | THP-1 LPS/ATP IL-1B secretion, AlphaLISA, 16 h; hits give low values | 4.7% of 360,000 active; in the data active means activity change below about -50%; inconclusive means mostly about -30% to -49%; further: on the % scale 0 is the no-effect control and ±100 the full control effect
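THP-1 cells pretreated 1 hr with compounds (up to 57.5 uM final), then stimulated with LPS (250 ng/mL final) plus ATP (1.25 mM final); secreted IL-1B measured by AlphaLISA after 16 hr, decreased signal indicating inhibition.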
D3 antag = qHTS of D3 Dopamine Receptor Antagonist: qHTS. D(3) dopamine receptor (Homo sapiens), P35462. D3R cells, DiscoveRx beta-arrestin luminescence, antagonist mode; hits give low values. max response, negative = inhibition, %. 2.5% of 360,000 active. AID 652054, 2013; in the data active means max response below about -50%; inconclusive means no clear call, values can overlap the other calls; further: on the % scale 0 is the no-effect control and ±100 the full control effect
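Cells expressing the human receptor were seeded at 1500 cells/well, incubated overnight at 37 degrees C in 5% CO2, then exposed to library compounds with dopamine controls for 90 minutes at 37 degrees C before luminescent detection.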
ClpP mod = qHTS Assay for Activators of ClpP | ATP-dependent Clp protease proteolytic subunit (Bacillus subtilis (strain 168)), P80244 | purified B. subtilis ClpP, FRET peptide cleavage, 20 min | Potency, µM (series often up to 57.5 µM), for inactives: top-dose activity change, negative = active | 1.9% of 340,000 active | AID 651965, 2013; active means well fitted falling curve with a large enough effect; inconclusive means small, poorly fitted or top-dose-only effect; inactive means no such curve, though single readings can be large or run the other way; further: potency means the concentration at half of the fitted maximal effect; the source files actives as falling curves though it sought activators and does not explain the sign; nearly all actives have a fitted effect of over 65% in size
Target sequence (P80244 whole entry, looked up): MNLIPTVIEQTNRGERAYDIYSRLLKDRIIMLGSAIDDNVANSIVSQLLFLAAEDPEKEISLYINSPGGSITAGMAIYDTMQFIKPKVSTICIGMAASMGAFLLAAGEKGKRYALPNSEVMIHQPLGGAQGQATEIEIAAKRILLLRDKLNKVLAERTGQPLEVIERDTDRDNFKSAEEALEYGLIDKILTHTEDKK
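Purified B. subtilis ClpP, 10 microg/mL final in Tris/HCl pH8 with KCl, BSA, glycerol and Tween-20, cleaved an Abz/nitrotyrosine-quenched decapeptide. Fluorescence (ex 320, em 430) was read at 0 and 20 min at room temperature. Delta was normalized to 5.8 microM ADEP and DMSO/no-enzyme controls.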
Numbers without * were called inactive; ? = inconclusive; . = not tested or not shown. Unless noted, the call rests on the fitted dose curve; in most records, active means well fitted inhibition curve with a large enough effect; inconclusive means small, poorly fitted or top-dose-only effect; inactive means flat fitted curve, though single readings scatter.

SMILES	TDP1 cell CPT	D3 ag	TDP1 cell noCPT	IL1B secr inh	D3 antag	ClpP mod
Cn1nnnc1SCC(=O)N1c2ccccc2Sc2ccc(Cl)cc21	?	4	21µM*	-8	6	3%
N#C/C(=C(/O)COC(=O)c1ccc(O)cc1)c1nc2ccccc2[nH]1	-17%	-10	-9%	25	-12	-2%
O=C(Nc1cccc(C(F)(F)F)c1)Oc1ccc(Cl)c2cccnc12	23µM*	-30	18µM*	-102*	-62*	.
CCN(CC)CCCN(Cc1cc2cc3c(cc2[nH]c1=O)OCO3)C(=S)Nc1ccccc1OC	18µM*	-8	-15%	-29	-15	.
CC(C)C(NS(=O)(=O)c1ccccc1)C(=O)N1CCCC1 (configuration not stated)	1%	-6	-4%	16	-14	0%
COc1cccc(CN(C(=O)c2cccc(C)c2)C2CCS(=O)(=O)C2)c1 (configuration not stated)	-3%	8	1%	.	.	-2%
CCOc1ccc(CN2CCC(n3nccc3NC(=O)c3ccccc3OC)CC2)cc1	16µM*	-13	?	-21	-6	-3%
CC(C)N(Cc1c(O)ccc2c(=O)c(-c3ccc(Cl)cc3)coc12)C(C)C	2.1µM*	0	8.2µM*	-4	?	-4%
CCn1cc(C(=O)O)c(=O)c2cc(F)c(N3CCN(S(=O)(=O)c4ccc(NC(C)=O)cc4)CC3)cc21	-27%	1	?	0	-19	?
COc1ccc(N2CCN(Cc3cccn3-c3nnc(N4CCN(C5CCCCC5)CC4)s3)CC2)cc1	21µM*	-7	21µM*	.	.	-4%
O=S(=O)(c1ccc(Oc2ccc(F)c(Cl)c2)nc1)N1CCOCC1	-9%	2	-20%	9	-14	-1%
Cc1c(C(=O)NCc2ccc([N+](=O)[O-])cc2)sc(=O)n1Cc1ccc2c(c1)OCO2	?	2	?	-21	-26	-5%
O=C(NC1CCN(Cc2ccccc2)CC1)c1cn(-c2ccccc2)nc1-c1cccnc1	-29%	-11	-25%	-91*	?	-1%
CCc1nc(Sc2nnnn2-c2ccccc2)c2c3c(sc2n1)CCCC3	16µM*	-4	18µM*	-81*	?	?
CSc1ccc(CCNC(=O)c2cc(C)nn2-c2ccccc2)cc1	-29%	-12	?	3	11	6%
CCc1oc(C(=O)OC)cc1CSC(=N)N	?	-7	?	-87*	10	.
Cc1cc(OCCOCCN2CCCC2)ccc1C(C)C	?	-10	?	7	-58*	-1%
CCOc1ccc(-c2c(C)nn3c(C)c(C(=O)Nc4cccc(Cl)c4C)cnc23)cc1OCC	?	0	?	.	.	-2%
CC1(C(=O)Nc2cccc3cccnc23)CCN1Cc1cccc2c1OCO2 (configuration not stated)	?	16	15µM*	-23	132	32µM*
CCC(=O)N1CCN(c2ccc(NC(=O)COc3cccc(C)c3C)cc2)CC1	?	8	18µM*	19	7	.
CCn1c(=S)sc2c(=O)n(-c3ccccc3)c(SCC(=O)NCc3ccco3)nc21	18µM*	-12	?	-13	?	-1%
NC(=S)N/N=C/c1ccc(-c2ccccc2)o1	?	3	?	-24	-16	-12%
Cn1c(=O)c2c(-c3ccccc3)n(-c3cc([N+](=O)[O-])ccc3N)cc2n(C)c1=O	?	-8	?	19	-30	1%
COc1cccc(CC(NC(C)=O)C(=O)NC2CCN(S(=O)(=O)c3ccc(C)cc3)CC2)c1OC (configuration not stated)	-26%	-4	-3%	16	1	.
